In the library only some 5.4% were active in any assay of this set; here they are far more common.
JMJD2C inh: human JMJD2C demethylase inhibition | Q9H3R0 | AID 2099 | inhibition, % at 2.35 µM | GST-JMJD2C(1-420) H3K9me3 demethylation, DELFIA europium | 330,000 tested, 0.069% active;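 active = more than half of a compound's replicate wells show inhibition beyond 50%, single wells judged on their own value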;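 note: signal counts dimethyl H3K9 product captured on neutravidin plate; 0% = median of DMSO wells and 100% = 0.3 times that DMSO median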
Target sequence (Q9H3R0 1-420 limits assumed): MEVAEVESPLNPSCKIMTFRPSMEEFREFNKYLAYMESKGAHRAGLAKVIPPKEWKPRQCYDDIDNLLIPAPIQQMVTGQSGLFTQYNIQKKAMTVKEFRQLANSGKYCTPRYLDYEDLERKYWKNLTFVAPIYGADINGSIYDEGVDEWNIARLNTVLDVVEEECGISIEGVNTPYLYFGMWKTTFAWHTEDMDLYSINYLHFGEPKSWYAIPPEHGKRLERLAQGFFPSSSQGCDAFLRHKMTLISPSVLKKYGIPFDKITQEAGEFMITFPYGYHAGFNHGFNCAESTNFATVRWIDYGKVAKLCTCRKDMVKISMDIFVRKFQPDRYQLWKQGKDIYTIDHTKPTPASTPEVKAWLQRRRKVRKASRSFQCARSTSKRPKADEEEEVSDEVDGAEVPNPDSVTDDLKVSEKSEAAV
ALR H2O2 inh: human ALR oxidase inhibition via reduced H2O2; purified ALR, DTT oxidation, H2O2 HRP-luminol luminescence; inhibition, % (no concentration beside the values); AID 485317; P55789; 290,000 tested, 3.8% active;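 active = mean replicate inhibition above about 79%, with every replicate also reaching it, limit read from the data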
Target sequence (P55789 whole entry, looked up): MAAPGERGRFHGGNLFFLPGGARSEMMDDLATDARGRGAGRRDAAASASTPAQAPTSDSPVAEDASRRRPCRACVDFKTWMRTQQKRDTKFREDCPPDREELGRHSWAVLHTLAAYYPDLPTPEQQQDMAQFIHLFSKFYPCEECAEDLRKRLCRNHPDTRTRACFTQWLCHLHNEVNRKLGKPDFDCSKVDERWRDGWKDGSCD
beta cell repl: MIN6 beta-cell proliferation induction; AID 2380; proliferation, % at 10 µM; MIN6 cells proliferation, ATPlite luminescence, 48 h; cells starved in 0.2% serum; 100% = growth in 10% serum; 330,000 tested, 0.29% active;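 active = compounds whose signal lies at least 3.5 SD above the mean of all wells on their plate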;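 note: 0% = DMSO-treated cells in low-serum medium and 100% = 10% serum control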
Granule exo inh: lytic granule exocytosis inhibition. TALL-104 LAMP-1 surface exposure, flow cytometry; cells stimulated with thapsigargin and PMA. inhibition, % at 10 µM. 360,000 tested, 0.66% active. AID 651702;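 active = inhibition above about 55%, limit read from the data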
SMARCA2 act: activators of SMARCA2 function; AID 652017; activation, % at 9.1 µM; MG213 cells, MMTV-luciferase reporter, dexamethasone, overnight; 370,000 tested, 1% active; in the data active = activation above about 7.8%;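 note: 0% = vehicle wells and 100% = reference activator wells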
PfM18AAP inh: PfM18AAP enzyme inhibition | inhibition, % at 7.35 µM | AID 1822 | recombinant PfM18AAP, H-Glu-NHMec fluorogenic cleavage | 290,000 tested, 1.2% active;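 active = inhibition above the campaign mean inhibition over all tested compounds plus 3 SD, cut at about 28% in these data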;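 note: 0% = plate median of test compound wells and 100% = 2 mM ZnCl2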
SMARCA2 act conf: confirmation of SMARCA2 (BRM) function activators | shares compounds with SMARCA2 act | MG213 cells, MMTV-luciferase with dexamethasone, luminescence, overnight; MG213 cells expressing E1A, Rb sequestered; DMSO wells 0%, reference activator 100% | activation, % at 9.1 µM | 3,500 tested, 30% active;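 active = activation above its plate's cutoff, the mean activation of tested wells plus 3 SD, cut at about 7.9% in these data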
GAL4-VP16 Luc: counter-screen for SMARCA2 activators: GAL4-VP16 luciferase reporter activation; activation, % at 9.1 µM; 3,500 tested, 41% active; HEK293 GAL4-VP16 pG5luc reporter, luciferase luminescence; scaled: DMSO wells 0%, SAHA wells 100%; AID 686939; shares compounds with SMARCA2 act;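 active = activation above the solvent-only control well mean plus 3 SD, averaged across control plates, cut at about 5.2% in these data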
The depositor's hits bear a star; . = no result given.

SMILES	JMJD2C inh	ALR H2O2 inh	beta cell repl	Granule exo inh	SMARCA2 act	PfM18AAP inh	SMARCA2 act conf	GAL4-VP16 Luc
CCCCNC(=O)C[C@H]1C[C@@]2(C(=O)OC)C(=C[C@H](C(C)(C)C)O[C@@H]2C)N(Cc2ccco2)C1=O	.	.	.	.	-3	.	.	.
CC(=O)c1ccc(NC(=O)c2cccs2)cc1	-15	-5	-2	-1	12*	-5	10*	10*
COc1ccc(Cn2ccc3ccc(-c4ccc5ccn(C(=O)c6ccccc6)c5c4)cc32)cc1	.	.	.	.	2	.	.	.
COC(=O)c1ccc(C(=O)OC)c(NC(=S)N2CCN(c3cccc(Cl)c3)CC2)c1	-8	-7	-2	5	11*	-11	-6	-1
COCCN(C[C@@H]1[C@H](c2ccccc2)[C@H](CO)N1c1nc(C)c(C)s1)S(=O)(=O)c1ccccc1[N+](=O)[O-]	.	.	.	.	2	.	.	.
COC(=O)[C@]12C[C@H](CC(=O)NCc3ccccc3)C(=O)N(CCC3=CCCCC3)C1=C[C@H](COCc1ccccc1)O[C@@H]2C	.	.	.	.	-4	.	.	.
COC(=O)C1CN(Cc2cn(Cc3ccc(Cl)cc3)nn2)CCS(=O)(=O)N1Cc1ccc(Cl)cc1 (stereo unspecified)	.	.	.	.	-6	.	.	.
Cc1ccc(O)c(NC(=O)c2cc(-c3cccs3)on2)c1	-4	.	-1	-4	13*	0	21*	6.8*
COc1ccc(N2CCN(S(=O)(=O)CCNS(=O)(=O)c3ccccc3)CC2)cc1	19	6	3	24	-1	.	.	.
CC1CCc2c(sc(NC(=O)C3CCCO3)c2C#N)C1 (stereo unspecified)	-2	5	1	-11	14*	2	4	12*
CNC(=O)c1cc2c(ccc3ccccc32)o1	-34	-12	-2	-13	9.6*	5	7	4
COc1ccc(Nc2c(-c3cc4ccccc4o3)nc3nc(C)cc(C)n23)cc1	.	.	.	2	8.6*	.	0	2
CC1CCN(C(=O)C2CCCN(C(=O)c3ccc4c(c3)NC(=O)CS4)C2)CC1 (stereo unspecified)	.	.	.	.	5	.	.	.
CCc1ccccc1NC(=O)C1CCCN1S(=O)(=O)c1ccc2c(c1)n(C)c(=O)c(=O)n2C (stereo unspecified)	3	-4	-3	8	8.0*	2	-2	0
CC(C)N1C(=O)S/C(=C\c2ccc(-c3ccc(Cl)c(C(=O)O)c3)o2)C1=O	6	8	-1	-7	15*	5	12*	13*
COc1ccc(S(=O)(=O)Nc2cccc(SC)c2)cc1C(=O)N1CCOCC1	7	-12	1	0	9.6*	3	0	0
NC(=O)c1ccccc1N/C=C/C(=O)c1ccccc1	-18	10	-6	-2	8.0*	-5	11*	9.8*
CCCCCCNCC1OCc2ccccc2CO1	4	-12	-1	0	0	-3	.	.
Nc1ccc2c(c1Cl)C(=O)c1ccc(N)c(Cl)c1C2=O	-15	.	.	3	10*	3	23*	5.2*
CCOC(=O)C1C(=O)C=C(c2cccs2)CC1c1ccccc1C (stereo unspecified)	19	.	2	9	1	4	.	.
CCOC(=O)[C@@]12CCCC=C1N(CCc1ccc(Cl)cc1)C(=O)[C@H]2CC(=O)NCc1ccc(OC)c(OC)c1	.	.	.	.	-4	.	.	.
CCOC(=O)/C(C#N)=C/c1c(Oc2cc(C)cc(C)c2)nc2ccccn2c1=O	8	0	0	-3	8.2*	-1	-3	0
Cc1ccccc1Cn1cc(CN2[C@H](C)COc3cc(Br)ccc3S2(=O)=O)nn1	.	.	.	.	0	.	.	.
O=C(O)/C=C/c1cn(-c2ccccc2)nc1-c1ccc2c(c1)OCCO2	6	6	-2	-2	-1	-1	.	.
Nc1ccccc1C(=O)NCc1ccc(Cl)cc1	10	-16	0	-2	8.1*	3	-1	0
SMILES	JMJD2C inh	ALR H2O2 inh	beta cell repl	Granule exo inh	SMARCA2 act	PfM18AAP inh	SMARCA2 act conf	GAL4-VP16 Luc
CN=c1scc(-c2ccccc2Br)n1/N=C/c1ccc[nH]1	39	5	-6	.	.	14	.	.
COc1ccc(CCNC(=O)c2ccc3c(c2)ncn3C2CCCCC2)cc1	.	.	.	.	0	.	.	.
Nc1ccc2c(c1)C(=O)c1ccccc1C2=O	6	-14	-3	-3	12*	.	9.1*	9.0*
Cc1cc(C(=O)O)cc(S(=O)(=O)Nc2c(C)nn(C)c2C)c1C	1	-11	1	1	9.4*	.	-2	0
COc1ccc(-n2c(C)c(C)c3c(NCCCO)ncnc32)cc1	9	-12	-3	0	11*	-12	0	5.4*
N#Cc1c(NC(=O)C2CC2)sc2c1CCCCC2	-6	2	-2	3	8.9*	8	7	7.4*
CCOC(=O)c1ccc(COC(=O)c2ccc3c(c2)-c2ccccc2C3=O)cc1	3	-9	0	-12	8.9*	0	-4	2
COc1ccc(-c2ccc(SCC(=O)c3cccs3)nn2)cc1	-12	36	-2	-1	2	4	.	.
CC(C)C(=O)Nc1cccc(NC(=O)c2ccc(Cl)cc2Cl)c1	5	5	0	2	8.5*	-2	0	3
CNc1ncnc2c1ncn2[C@@H]1O[C@H](CO)[C@@H](O)[C@H]1O	.	-1	-1	-1	8.4*	.	0	1
Cc1csc(NC(=O)c2cc(C)on2)n1	-2	.	-2	-7	11*	.	4	7.5*
O=C1CCC(C(=O)N2CCCCCC2)CN1Cc1cccc(C(F)(F)F)c1 (stereo unspecified)	-5	-9	1	-7	9.2*	-4	0	-1
N#Cc1ccccc1N1CCN(C(=O)C2CCN(c3ncnc4c3sc3cccc(F)c34)CC2)CC1	.	.	.	.	-7	.	.	.
Cc1nc(NC(=O)CSc2nnnn2C)sc1C	-2	-2	2	-1	4	2	.	.
CCCn1cnc2cc(NCc3cccs3)ccc21	-2	.	-4	-1	3	14	.	.
Cc1ccc(CSCC(=O)N2CCN(c3ccccc3)CC2)cc1	7	36	-1	5	-2	-2	.	.
COc1ccc(Nc2nc(N)nc(CSc3nccn3C)n2)cc1	-2	-5	0	-3	8.7*	6	6	8.2*
Nn1c(SCC(=O)NC2CCCCC2)nnc1-c1cc(-c2ccccc2)n[nH]1	.	.	.	.	-2	.	.	.
COc1ccc(CCNC(=O)c2cc3c(C)nn(-c4ccccc4)c3s2)cc1OC	.	.	.	.	-5	.	.	.
Cc1nn(C)c(C)c1CCC(=O)N1CCCC(Nc2ccc(C(C)C)cc2)C1 (stereo unspecified)	1	51	-3	-1	2	11	.	.
O=C(NC(=S)Nc1cccnc1Cl)c1ccc(Cl)cc1	37	7	-4	5	9.9*	10	3	8.9*

Assay outcomes: PubChem, several laboratories
